Data taken from PubChem BioAssay (NCI).
About 83,000 compounds went through this panel and 20% of them were active in at least one assay; those are over-represented in the sample as a whole.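 Single-concentration screen, 48 h exposure, 96-well plates. Endpoint: percent growth. Below 10 = active.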 Activity calls are given as the source filed them.

Tests used:
Assay in all cases: NCI-60 one-dose screen, 48 h (100 = growth as untreated, 0 = no growth, -100 = all killed)
Conditions in all cases: 10 µM
[1] = system: SK-MEL-2 melanoma
[2] = system: EKVX NSCLC
[3] = system: SN12C renal
[4] = system: UO-31 renal
[5] = system: TK-10 renal
[6] = system: ACHN renal
[7] = system: CAKI-1 renal
[8] = system: A498 renal
[9] = system: CCRF-CEM leukemia
[10] = system: MOLT-4 leukemia
[11] = system: SR leukemia
[12] = system: RPMI-8226 leukemia
[13] = system: OVCAR-8 ovarian
[14] = system: OVCAR-4 ovarian
[15] = system: SK-OV-3 ovarian
[16] = system: IGROV1 ovarian
[17] = system: OVCAR-3 ovarian
[18] = system: HS 578T breast
[19] = system: NCI/ADR-RES ovarian
[20] = system: OVCAR-5 ovarian

Measured: growth

O=C(NO)c1ccc(-c2nc3ccc4[nH]ncc4c3c3c2CCCC3)cc1
inactive: [5] 20.2% | [15] 21.1%
active: [1] -89.7% | [2] -19.4% | [3] -13.8% | [4] -15.8% | [6] 2.16% | [7] -0.924% | [8] -49.1% | [9] 5.08% | [10] 3.76% | [11] -13.8% | [12] -9.23% | [13] -16.7% | [14] -4.75% | [16] -18.9% | [17] -57% | [18] -29.8% | [19] -4.37%

Oc1ccc(/C=C2\CCCc3cc4ccc(O)cc4[o+]c32)c(O)c1
inactive: [1] 37.2% | [2] 65.9% | [3] 26.5% | [4] 51.9% | [5] 92.3% | [6] 29.3% | [7] 40.2% | [8] 130% | [9] 39% | [10] 28.5% | [11] 15.3% | [12] 50.6% | [20] 122% | [14] 42.9% | [15] 86.3% | [16] 21.4%
active: [13] -56.9% | [17] -45.1% | [19] -24.7%

CCOP(=O)(OCC)O[C@H]1CC[C@]2(C)[C@H]3CC[C@@H]4[C@@H]([C@](C)(O)CCC=C(C)C)CC[C@@]4(C)[C@]3(C)CC[C@H]2C1(C)C
active: [3] -51.7% | [9] -21.2% | [10] -15.5% | [11] -7.18% | [12] 2.3%
inactive: [1] 17.1% | [2] 28.2% | [4] 24.8% | [5] 36.6% | [6] 28% | [7] 25.2% | [8] 52.5% | [20] 44% | [14] 38.8% | [15] 37% | [16] 55% | [17] 11.1% | [18] 11.4% | [19] 36%

COc1cccc2nc(Nc3cccc(NC(=O)c4ccc(CN5CCCN(C)CC5)c(C(F)(F)F)c4)c3)ccc12
active: [1] -87.4% | [2] -98.9% | [3] -79.9% | [4] -97.2% | [5] -89.4% | [6] -100% | [7] -100% | [8] -91% | [9] -54.3% | [10] -42.8% | [11] -27.1% | [12] -39.4% | [13] -69.3% | [20] -100% | [14] -84.4% | [15] -72.8% | [16] -85.2% | [17] -58.6% | [19] -77.9%

O=C(NO)c1ccc(Cn2ccc3c(Nc4ccccc4)ncnc32)cc1
inactive: [2] 23.6% | [3] 17.6% | [7] 10.7% | [9] 18.2% | [11] 11.9% | [12] 20.3% | [14] 38.7% | [17] 19.7%
active: [1] 8.71% | [4] 9.48% | [5] 2.65% | [6] 1.86% | [8] -14.2% | [10] 7.84% | [13] -21.4% | [20] 0.443% | [15] -7.35% | [16] -30.8% | [18] 9.25% | [19] -29.4%

Cc1ccn2c(C(=O)c3ccc(Br)cc3)cc(-c3cc(-c4ccc(N(C)C)cc4)c(C#N)c(N)n3)c2c1
inactive: [1] 81.1% | [2] 68.2% | [3] 76.5% | [4] 63.3% | [5] 98.9% | [6] 71.5% | [7] 67.2% | [8] 91.9% | [9] 94.3% | [10] 94% | [11] 64.3% | [12] 83.7% | [13] 38.2% | [14] 63.3% | [15] 93.8% | [16] 76.6% | [17] 50.2% | [18] 70.2% | [19] 72%

Cc1ccc(C(=O)CSc2nnc(-c3c[nH]c4ccccc34)n2-c2ccccc2)cc1
inactive: [1] 84.7% | [2] 53% | [3] 24.9% | [4] 30.3% | [6] 20.4% | [7] 12.4% | [8] 85.8% | [9] 60.8% | [10] 61.7% | [11] 53% | [12] 58.9% | [13] 11.3% | [20] 13% | [15] 24% | [16] 24.2% | [17] 65.2%
active: [5] -2.18% | [14] -15.6% | [19] -27.7%

O=C(CSc1nnc(-c2c[nH]c3ccccc23)n1-c1ccccc1)Nc1ccc(C(=O)/C=C/c2ccccc2Cl)cc1
inactive: [1] 93.5% | [2] 67.2% | [3] 84.5% | [4] 51.6% | [5] 103% | [6] 74.5% | [7] 74% | [8] 101% | [9] 88.2% | [10] 55.6% | [11] 71.6% | [12] 40.3% | [13] 61.7% | [20] 101% | [14] 79.1% | [15] 95.2% | [16] 95.1% | [17] 80.6% | [19] 92.4%

Cn1cc(/C=N/Nc2cccc(Cl)n2)c2ccccc21
inactive: [1] 87.5% | [2] 57.9% | [3] 69.6% | [4] 40.7% | [5] 113% | [6] 71.4% | [7] 66.9% | [8] 101% | [9] 48.2% | [10] 32.9% | [11] 27.6% | [12] 47.6% | [13] 80.3% | [20] 92.5% | [14] 60.3% | [15] 92.6% | [16] 46.1% | [17] 63.3% | [19] 36.1%

COc1ccc(Nc2nc(N)n(Cc3cccc(Br)c3)n2)cc1
inactive: [3] 14.7% | [5] 24.9% | [9] 10.2% | [11] 12.6% | [13] 26.2% | [20] 21.7% | [15] 22.8% | [16] 12% | [17] 19.6%
active: [1] -35.7% | [2] 6.36% | [4] 0.264% | [6] 1.18% | [7] 8.17% | [8] -19.5% | [10] 9.01% | [12] 8.38% | [14] 7.22% | [19] 2.23%

CN1CCN(Cc2ccc(NC(=O)c3cncc(C#Cc4cnc5ccc(N[C@@H]6CCOC6)nn45)c3)cc2C(F)(F)F)CC1
active: [1] -94.3% | [2] -99.6% | [3] -98.6% | [4] -98.6% | [5] -82.2% | [6] -100% | [7] -98.1% | [8] -97.6% | [9] -4.84% | [10] -19% | [11] -18.5% | [12] -24.1% | [13] -96.2% | [20] -91.6% | [14] -66.3% | [15] -83.1% | [16] -91.6% | [17] -90.3% | [19] -77.5%

CC(=O)Oc1ccccc1C(=O)Oc1ccc(C(=O)/C=C/c2ccncc2)cc1
active: [11] 7.37%
inactive: [1] 108% | [2] 80.6% | [3] 18.6% | [4] 38.7% | [5] 91.6% | [6] 56% | [7] 59.7% | [8] 84% | [9] 43.6% | [10] 40.1% | [12] 13.6% | [13] 30.8% | [14] 59.9% | [15] 96.7% | [16] 22.3% | [17] 19.5% | [18] 32.8% | [19] 63.5%

CCOC(=O)CNC(=O)CN(Cc1ccccc1)C(=O)[C@@]1(C)CCC[C@]2(C)[C@H]3CC4C(C(C)C)=C[C@]3(CC[C@H]21)[C@@H]1C(=O)CCC(=O)[C@H]41
active: [11] 8.03%
inactive: [1] 47.4% | [2] 66.2% | [3] 50% | [4] 47.9% | [5] 98.1% | [6] 52.9% | [7] 81.3% | [8] 120% | [9] 16.4% | [10] 15.8% | [12] 19.8% | [13] 58.3% | [14] 49.4% | [15] 96.6% | [16] 18.2% | [17] 61.1% | [18] 52.6% | [19] 47.9%

COc1ccc(C(=O)/C=C/c2ccc(Cl)c(C(F)(F)F)c2)cc1S(N)(=O)=O
active: [1] -83.1% | [2] -98.2% | [3] -100% | [4] -99.6% | [5] -96.3% | [6] -100% | [7] -100% | [8] -30.3% | [9] 4.6% | [10] 8.09% | [11] 8.87% | [12] 2.54% | [20] -100% | [14] -99.7% | [15] 9.96% | [16] -91.5% | [17] -66.5% | [18] -41.3% | [19] -44%

COc1ccc(/C(CSc2nnc(-c3c[nH]c4ccccc34)n2-c2ccccc2)=N/O)cc1
inactive: [2] 15.1% | [3] 45.8% | [4] 18.2% | [5] 42.7% | [6] 22.3% | [7] 20.1% | [8] 69.8% | [9] 16.5% | [10] 16.7% | [11] 10.9% | [13] 29.7% | [20] 55% | [14] 16.8% | [15] 52.1% | [16] 43.1% | [17] 30.5% | [19] 38.2%
active: [1] 5.87% | [12] 9.81%

Cn1c(O)c(N=Nc2nc(-c3cc4ccccc4oc3=O)cs2)c2cc(Br)ccc21
inactive: [1] 31.8% | [2] 65.4% | [3] 73.8% | [4] 77.9% | [5] 56.8% | [6] 35.4% | [7] 75.7% | [8] 16.5% | [9] 97.7% | [10] 104% | [11] 71.7% | [12] 96.6% | [13] 79.2% | [20] 86.5% | [14] 80.9% | [15] 57.7% | [16] 64.2% | [17] 96.4% | [18] 17.5% | [19] 68.4%
